Source: PubChem BioAssay AID1578 (Sanford-Burnham Center for Chemical Genomics, 2009)
About 3,000 (1%) of roughly 290,000 compounds were called active. Cut-off read from the data, not from the text of the source: active = inhibition mostly above about 36% (no sharp cut-off); inactive = mostly below about 34%. This excerpt belongs to a sample that is enriched for actives.

Test: inhibition of NOD1-driven NF-kB reporter – cell-based, luminescence, uHTS, primary screen (AID 1578);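 note: HEK-293T reporter cells stimulated with the NOD1 agonist gamma-tri-DAP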
Conditions: NOD1-driven NF-kB luciferase reporter cells, at 4 µM, active compounds read high
For `CC(=O)c1cnc2nc(SCc3ccccc3)nn2c1C`, the inhibition was -36% (inactive).
In the case of `N#CC(C#N)=c1ccc2c(c1)N1C3=C(CCCC3)CC3CCCCC31N=2` (stereo not given), the inhibition was 7% (inactive).
With `Cc1ccnc(N2CCN(C(=O)CSc3nc4ccccc4nc3N3CCC(C)CC3)CC2)c1` the inhibition was 3.8% (inactive).
With `O=C(NCCc1ccccc1)c1cc2ncc(Br)cn2n1` the inhibition was -28.5% (inactive).
For `O=C(CN1CCCCCC1)NCc1ccccc1`, the inhibition was -25.9% (inactive).
With `Cc1cccc(NC(=S)NCCC(c2ccccc2)c2ccccc2)c1` the inhibition was 7.2% (inactive).
In the case of `O=C(CSC(=S)N1CCCCC1)Nc1nc(-c2ccccc2)c(-c2ccccc2)o1`, the inhibition was 9.9% (inactive).
For `O=C(O)CCC(=O)Nc1ccc(N=Nc2ccccc2)cc1`, the inhibition was -26.1% (inactive).
With `CCN(Cc1ccccc1)S(=O)(=O)c1ccc(OC)cc1` the inhibition was 14.2% (inactive).
With `COc1ccc(-c2onc3ccc(Cl)cc23)cc1` the inhibition was -9.1% (inactive).
For `CCc1c(C)nc(SCC(=O)N2CCCCC2CC)[nH]c1=O` (stereo not given), the inhibition was -11.1% (inactive).
For `CCn1c(SCC(=O)N/N=C(\C)c2ccco2)nnc1-c1ccccc1`, the inhibition was -25.7% (inactive).
For `Cc1nnc(SCC(=O)NC2CC2)s1`, the inhibition was -18.8% (inactive).
With `C=CCN1C(=O)/C(=C2/C(=O)N(CC(=O)O)c3ccccc32)S/C1=N/c1nccs1` the inhibition was -5.4% (inactive).
For `c1cn(CCCNc2ncnc3sc4c(c23)CCC4)cn1`, the inhibition was 29.2% (inactive).
For `CCCc1nnc(SCC(=O)O)n1CC`, the inhibition was -9.2% (inactive).
For `CCOc1cc(CNc2ccccc2)cc(Br)c1OCC(=O)NC(C)(C)C`, the inhibition was 4.8% (inactive).
With `COCCNC(=O)/C(C#N)=C/c1ccc(O)c([N+](=O)[O-])c1` the inhibition was -50.1% (inactive).
In the case of `S=c1[nH]nc(C23CC4CC(CC(C4)C2)C3)n1Cc1ccco1`, the inhibition was 1.2% (inactive).
With `Cc1ccc(C2(CC(=O)O)CCOC(C)(C)C2)cc1` (stereo not given) the inhibition was 5.4% (inactive).
For `COc1cccc(NC(=O)Cn2nc(Cc3cccnc3)c3ccccc3c2=O)c1`, the inhibition was -18.3% (inactive).
In the case of `C=CCOc1ccc2ccccc2c1CNCCCN1CCOCC1`, the inhibition was 10% (inactive).
For `Cc1nccn1CC(=O)N/N=C/c1cc(Br)cs1`, the inhibition was -0.6% (inactive).
For `CCCNC(=O)c1ccc(N2CCC3(CC2)CC(c2ccccc2)=NO3)c(NC(=O)c2cccc(OC)c2)c1`, the inhibition was 77.4% (active).
With `COCC(=O)OCn1nnc2ccccc2c1=O` the inhibition was 3.6% (inactive).
With `CCCSC(=S)c1c(C)[nH]n(-c2ccccc2)c1=O` the inhibition was 50.5% (active).
With `Clc1ccc(C2Nc3ccccc3-n3cccc32)cc1` (stereo not given) the inhibition was -20.2% (inactive).
For `COc1ccc(CNC(=O)Cn2cncn2)cc1OC`, the inhibition was -12.9% (inactive).
For `CCCOc1ccc(OCCCCNC(C)CC)cc1` (stereo not given), the inhibition was 0.5% (inactive).
For `COc1cc(/C=N/Nc2snc(SC)c2C#N)ccc1O`, the inhibition was 63.7% (inactive).
In the case of `O=c1cc(COc2ccc(Cl)c(Cl)c2)nc2sccn12`, the inhibition was -5.4% (inactive).
For `O=C(CSCc1cnn(-c2ccccc2)c1-n1cccc1)NCc1cccnc1`, the inhibition was 60.7% (active).
With `O=c1c2[nH]c3ccc(F)cc3c2ncn1CCC1=CCCCC1` the inhibition was -0.7% (inactive).
In the case of `Cc1ccc(-c2nc(NCC3CCCO3)sc2C)cc1` (stereo not given), the inhibition was -53.2% (inactive).
With `Cc1ccccc1Cn1cc(C)c(=O)[nH]c1=O` the inhibition was -20.8% (inactive).
In the case of `CCCCC(=O)Nc1cc(OCC)c(NC(=S)NC)cc1OCC`, the inhibition was -5.5% (inactive).
With `CCCN(CC(=O)Nc1ccc(C(N)=O)cc1)CC(=O)Nc1ccc(F)c(F)c1F` the inhibition was 38.1% (active).
For `CCOC(=O)c1ccc(-n2c(C)ccc2C)cc1`, the inhibition was -10.6% (inactive).
With `O=C(NC1CCCC1)c1cc(COc2ccc3ncccc3c2)on1` the inhibition was 26.8% (inactive).
In the case of `CCOC(=O)c1sc(-c2ccc(F)cc2)cc1N`, the inhibition was -18.5% (inactive).
In the case of `CC/C(=N\NC(=O)c1ccc(Br)cc1)c1ccccc1`, the inhibition was -30.9% (inactive).
In the case of `CN(C)CCN(C(=O)c1cccc2ccccc12)c1nc2cc3c(cc2s1)OCO3`, the inhibition was 17.7% (inactive).
In the case of `CN(C)c1ccc(/C=C/c2cc[n+](C)cc2)cc1`, the inhibition was 25% (inactive).
For `COCCNC(=O)CCCCCN1C(=O)CCC1=O`, the inhibition was 48.6% (active).
For `O=C(CN1CCCCC1)N1c2ccccc2CCc2ccccc21`, the inhibition was 7.5% (inactive).
In the case of `CN(CC(=O)Nc1c(Cl)cccc1Cl)C(=O)CCCN1C(=O)c2ccccc2C1=O`, the inhibition was 15.6% (inactive).
For `O=C(O)CSc1ncnc2sc(-c3ccccc3)cc12`, the inhibition was -16.7% (inactive).
With `NC(=S)N/N=C/c1ccc(C(F)(F)F)cc1` the inhibition was -16% (inactive).
In the case of `CCOC(=O)Cn1c(=O)oc2cc(S(=O)(=O)N(C)c3ccc(OC)cc3)ccc21`, the inhibition was 3.5% (inactive).
For `CC1CCCCN1CCNC(=O)c1ccc2c(c1)N(Cc1ccccc1F)C(=O)c1ccccc1S2=O` (stereo not given), the inhibition was -12.3% (inactive).
For `CCOC(=O)c1c(C)[nH]c(C(=O)C(C)Cl)c1C` (stereo not given), the inhibition was 58.6% (active).
For `Cc1cc(NC(=O)CSc2nccn2C)n(-c2ccccc2)n1`, the inhibition was -0.5% (inactive).
In the case of `CCc1ccc(OCC(=O)N/N=C(\C)c2ccccc2OC(F)F)cc1`, the inhibition was -2.9% (inactive).
For `CCOC(=O)c1c(-c2ccc(C)o2)csc1NC(=S)NC(=O)c1cccs1`, the inhibition was 36.4% (inactive).
In the case of `O=C(OCC(=O)N1CCc2ccccc21)c1c2c(nc3ccccc13)CCCCC2`, the inhibition was 4.9% (inactive).
In the case of `O=C(CSc1cccc2cccnc12)N/N=C/c1ccncc1`, the inhibition was -32.7% (inactive).
In the case of `CC(C)Sc1nnc(NC(=O)C2CC2)s1`, the inhibition was 37.9% (active).
In the case of `N#Cc1cc([N+](=O)[O-])ccc1NCC1CCCO1` (stereo not given), the inhibition was -26.2% (inactive).
For `Cc1nc(NCc2ccc3c(c2)OCO3)c2oc3ccccc3c2n1`, the inhibition was 15.2% (inactive).
For `CN(CCCN1CCOCC1)C(=O)c1cc(COc2cccc(C(F)(F)F)c2)on1`, the inhibition was -8.6% (inactive).
With `CCn1cc(C(=O)OCC(=O)c2cc(C)n(-c3cccc(C(F)(F)F)c3)c2C)c(=O)c2ccc(C)nc21` the inhibition was 62.7% (active).
For `N#Cc1c(C(F)(F)F)cc(-c2ccc(F)cc2)[nH]c1=O`, the inhibition was -17.2% (inactive).
In the case of `CC(NC(=S)Nc1ccc(OC(F)F)c(Cl)c1)C(C)(C)C` (stereo not given), the inhibition was -14.8% (inactive).
In the case of `Cc1ccc(C2(C)NC(=O)N(CC(=O)Nc3cc(S(=O)(=O)N(C)C)ccc3C)C2=O)cc1` (stereo not given), the inhibition was -19.4% (inactive).
With `COc1ccc2nc(N3C(=O)CNC3=S)sc2c1` the inhibition was -9.5% (inactive).
With `CC(C)C(Sc1nc(-c2ccccc2)cc(-c2ccccc2)c1C#N)C(=O)O` (stereo not given) the inhibition was 52.9% (active).
With `CCn1cc(C(=O)NCc2ccccc2)c(=O)c2cc(F)c(N3CCN(C(=O)c4ccco4)CC3)cc21` the inhibition was 46.3% (inactive).
For `Cc1ccc(NC(=S)NNc2ncc(C(F)(F)F)cc2Cl)cc1`, the inhibition was 36.4% (inactive).
For `Clc1cccc2c3c([nH]c12)CCNC3`, the inhibition was 0.5% (inactive).
In the case of `Cc1nc2ccc(Cl)cn2c1C(=O)NN`, the inhibition was -35.5% (inactive).
With `CNc1cc(C)nc(N2CCOCC2)n1` the inhibition was -5.2% (inactive).
For `CCN1C(=O)N(S(=O)(=O)C(F)(F)F)[C@@H](c2ccccc2)C(C(=O)OC)=C1C`, the inhibition was 0.6% (inactive).
In the case of `CCOC(=O)c1c(C)[nH]c(C(=O)CSc2nc(C)cc(C)n2)c1C`, the inhibition was -15.5% (inactive).
For `CCOC(=O)c1c(CN2CCOCC2)n(-c2ccccc2)c2cc(Br)c(O)cc12`, the inhibition was 67% (active).
For `CC1(C)Cc2ccccc2-c2nc3n(c(=O)c21)CCCS3`, the inhibition was 44.3% (active).
In the case of `CNC(=O)NC(=O)COC(=O)CCCOc1ccc(OC)cc1`, the inhibition was 4.1% (inactive).
For `CCOC(=O)N1CCN(C(=O)c2ccc3c(c2)sc2nc(-c4ccc(OC)cc4)cn23)CC1`, the inhibition was -15.5% (inactive).
In the case of `COc1ccc(CSc2nc(CSC)cc(N3CCOCC3)n2)cc1`, the inhibition was 7.8% (inactive).
With `COC1c2ccccc2C(=O)N1CCc1ccc(Cl)cc1` (stereo not given) the inhibition was -31.1% (inactive).
With `O=C(Nc1ncc([N+](=O)[O-])s1)c1cccc([N+](=O)[O-])c1` the inhibition was 10.4% (inactive).
In the case of `COCCn1c(C)cc(C2=NNC(=NC(C)(C)C)SC2)c1C`, the inhibition was -27.4% (inactive).
For `COc1ccc(CCNC(=O)CCC(=O)N2CCOc3ccc(C)cc32)cc1OC`, the inhibition was 10.2% (inactive).
With `CC1CN(C(=O)COC(=O)c2cc(Cl)ccc2[N+](=O)[O-])CC(C)O1` (stereo not given) the inhibition was -25.3% (inactive).
In the case of `Cc1ccc(/C=N/Nc2ccc3ccccc3n2)o1`, the inhibition was 25.7% (inactive).
For `CC(C)(C)n1cnc2cc(NC(=O)c3ccccc3)ccc21`, the inhibition was -12.2% (inactive).
With `COc1cc(NC(=O)Cn2ncc(Cl)c(Cl)c2=O)c(C)cc1[N+](=O)[O-]` the inhibition was 91.3% (active).
For `CCOC(=O)c1c(C)[n+]([O-])c2ccc3c(non3O)c12`, the inhibition was -24.8% (inactive).
For `COc1ccc(CCn2c(C)cc(C(=O)CCl)c2C)cc1OC`, the inhibition was 59.7% (active).
For `O=C1N/C(=N/O)S/C1=C/c1cccc([N+](=O)[O-])c1`, the inhibition was -24.9% (inactive).
For `O=C(CN1CCN(S(=O)(=O)N2CCCCCC2)CC1)Nc1ccc(Br)cc1`, the inhibition was -32.9% (inactive).
In the case of `COc1cccc(OCC(=O)Nc2ccncc2)c1`, the inhibition was -11.4% (inactive).
With `C=CCO/N=C/C1C(=O)CC(C)(C)CC1=O` the inhibition was -25.9% (inactive).
For `C=CCOc1cccc(C(=O)/C=C2/C(=O)Nc3ccccc32)c1`, the inhibition was -3.7% (inactive).
For `O=C(OCc1ccccc1)c1cccnc1Cl`, the inhibition was -18.1% (inactive).
In the case of `O=C(Nc1cccc(Cl)c1)C1C2CCC3C(CCC21)C3(Cl)Cl` (stereo not given), the inhibition was 73% (active).
